Assay outcomes (PubChem)
A selection: hits, their analogues and other compounds. The true share with any hit is near 2.5%.
D2 ag-1 = human D2 receptor agonism in beta-arrestin assay; DiscoveRx PathHunter D2 beta-arrestin, luminescence, 90 min; 100% = 57 uM dopamine signal; activation, % (no concentration beside the values); P14416; 360,000 compounds, 0.084% hits; in the data active = activation above about 40%; inconclusive = between about 15% and that limit
Target sequence (P14416 whole entry, looked up): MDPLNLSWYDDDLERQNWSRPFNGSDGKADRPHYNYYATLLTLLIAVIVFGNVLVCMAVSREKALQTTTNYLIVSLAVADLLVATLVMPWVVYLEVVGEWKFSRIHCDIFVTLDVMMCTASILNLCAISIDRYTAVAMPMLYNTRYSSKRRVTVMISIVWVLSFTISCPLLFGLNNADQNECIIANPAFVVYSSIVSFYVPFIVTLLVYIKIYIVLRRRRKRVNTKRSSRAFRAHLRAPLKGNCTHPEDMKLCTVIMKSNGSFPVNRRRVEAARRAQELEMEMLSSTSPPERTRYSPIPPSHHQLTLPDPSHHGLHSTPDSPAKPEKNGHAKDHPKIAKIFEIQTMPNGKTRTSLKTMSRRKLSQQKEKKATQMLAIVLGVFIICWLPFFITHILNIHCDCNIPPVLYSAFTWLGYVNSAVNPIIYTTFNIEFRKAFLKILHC
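Agonist mode: compounds alone added to overnight-plated D2 PathHunter cells for 90 min at 37 C, with 57 uM final dopamine (EC100) defining full response. Beta-arrestin recruitment detected by chemiluminescent reagent, read after 1 h at ambient temperature.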
D2 antagonist = D2 dopamine receptor (human) antagonism | P14416 | HEK293 TREx D2 cells, calcium flux, dopamine EC80 | inhibition, % at 10 µM | 340,000 compounds, 2% hits | AID 485344; in the data active = inhibition above about 30%; inactive = below that, where a call was filed; note: 0% is about no effect
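Measurement of antagonist activity uses fluorescent calcium dye in inducible HEK293 T-REx D2 cells: 10 s baseline, compound addition with 180 s read, EC80 dopamine addition with a further 180 s read.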
D2 PAM-1 = positive allosteric modulators of human D2 dopamine receptor; P14416; DiscoveRx D2 beta-arrestin cells, luminescence, 90 min; 100% = 57 uM dopamine signal; potentiation, % (concentration not given with the values); 360,000 compounds, 0.23% hits; in the data active = potentiation above about 50%; inconclusive = mostly about 30% to 49%
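PathHunter D2 cells, attached overnight at 37 deg C, received compound in DMSO plus dopamine at EC20 (50 nM final) for 90 min at 37 deg C. Beta-arrestin recruitment was read as luminescence after 1 h with detection reagent at ambient temperature.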
Apoferritin bind = binds horse apoferritin like a general anesthetic. 350,000 compounds, 0.074% hits. P02791. Potency, µM (titrated, usually from 77.5 µM), for the others: top-dose activity change, negative = displacement, actives largely listed as inhibitors. apoferritin/1-aminoanthracene competitive binding, fluorescence; active = well fitted inhibition curve with a large enough effect; inconclusive = small, poorly fitted or top-dose-only effect; inactive = no such curve, though single readings can be large or run the other way; note: potency is the fitted concentration of half-maximal effect; % is set by controls: 0 for no effect and ±100 for the full control effect; nearly all actives have a fitted effect of over 20% in size
Target sequence (P02791 2-175 limits assumed): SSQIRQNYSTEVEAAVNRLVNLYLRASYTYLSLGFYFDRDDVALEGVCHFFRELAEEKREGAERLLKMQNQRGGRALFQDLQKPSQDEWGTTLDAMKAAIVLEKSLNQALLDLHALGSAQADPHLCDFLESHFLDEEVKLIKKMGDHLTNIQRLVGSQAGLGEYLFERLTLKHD
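Concentration-response curves derived by four-parameter Hill fitting of normalized fluorescence, where compounds displaced 1-AMA from 10 uM horse apoferritin following a brief 10 min room-temperature incubation; propofol titration acted as positive control.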
D2 PAM-2 = positive allosteric modulators of human D2 dopamine receptor; P14416; HEK293 T-REx D2, calcium flux, EC20 dopamine potentiation; potentiation, % at 10 µM; 340,000 compounds, 0.34% hits;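 active = potentiation over 3 SD above the plate norm, cut at about 30% in these data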; note: 0% is about no effect
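Primary screen. Calcium kinetics in induced HEK293 T-REx D2 cells: compound pre-addition 180 s, EC20 dopamine, 180 s more.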
D2 ag-2 = activates the human D2 dopamine receptor | P14416 | HEK293 T-REx D2 cells, calcium flux agonist mode | activation, % at 2 µM | 340,000 compounds, 0.53% hits;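 active = activation over 3 SD above normal in the single-dose calcium agonist read, cut at about 30% in these data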; note: 0% is about no effect
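In this primary screen, compounds producing a positive calcium signal within 180 s of addition to tetracycline-induced, force-coupled HEK293 Trex D2 cells are flagged; cells are dye-loaded with a no-wash calcium kit beforehand.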
The depositor's hits bear a star; ? = inconclusive; . = no result shown.

SMILES	D2 ag-1	D2 antagonist	D2 PAM-1	Apoferritin bind	D2 PAM-2	D2 ag-2
COC(=O)c1sc(NC(=O)CSc2nc3nc(C)cc(C)n3n2)c(C(=O)OC)c1C	-2	.	0	.	.	.
O=C1C=C(OCc2ccccc2)CN1	-4	-14	-5	-8%	-8	0
COc1ccccc1OCCC(=O)OCC(=O)Nc1ccc(Br)cc1F	-3	41*	-15	-10%	-21	2
CCCCNC(=O)N1CCOCCOCCN(C(=O)NCCCC)CCOCCOCC1	-1	32*	5	-2%	.	3
Cc1ccc(C(=O)O/N=C(\N)c2cccc([N+](=O)[O-])c2)cc1	?	-5	60*	-13%	0	1
O=C(NCc1ccccc1)NC(=O)c1ccc(Cl)cc1	-7	.	-14	.	.	.
CC(=O)Nc1sc(N/N=C/c2ccccc2F)nc1-c1ccc(C)cc1	41*	5	15	-12%	-2	-2
O=C(NCc1ccc(F)cc1)c1cc2ccccc2o1	1	-9	-1	-5%	52*	-2
CN1CCC(=C2c3ccccc3CC(=O)c3sccc32)CC1	-3	8	-27	-1%	10	2
CCn1cc(C(=O)NCCc2ccc(OC)c(OC)c2)c(=O)c2cc(S(=O)(=O)N3CCOCC3)ccc21	-1	3	5	?	6	-3
COc1ccc(Cc2nnc(SCc3nc4ccccc4c(=O)[nH]3)n2C)cc1	3	-32	9	-6%	5	1
Cc1ccc(C(=O)Nc2cc(C(F)(F)F)ccc2-n2cncn2)o1	-4	2	3	.	0	0
CC(C)N(Cc1cc2ccccc2[nH]c1=O)C(=O)c1cccc([N+](=O)[O-])c1	-1	1	0	0%	6	1
CCCCOc1ccc(Cc2c(COCC)[nH]c(=S)[nH]c2=O)cc1	-4	35*	-15	?	-11	1
COc1ccc(OCC(=O)Nc2ccc(NC(=O)c3cccs3)cc2)cc1	0	-11	-6	-3%	32*	-1
O=C(Nc1ccccc1)O/N=C(\c1ccccc1)c1ccccn1	-2	-12	-12	-17%	-2	3
CN(CCNC(=O)c1cn(C)c2ccc(S(=O)(=O)N(C)C)cc2c1=O)CCc1ccccc1	-1	45*	-11	7%	-24	16
O=C(Cc1ccccc1)NCC1COc2ccccc2O1 (stereo unspecified)	-1	.	-17	.	.	.
O=C1CSCN1c1ccc(Cl)c(Cl)c1	5	2	0	-24%	12	-1
COC(=O)c1ccc(NC(=O)CN2CCN(CCO)CC2)cc1	0	33*	-1	-6%	-11	0
CCOC(=O)c1c(O)cc(C)cc1Nc1ccccc1	-1	32*	-4	113%	4	2
COc1ccc(C(CNC(=O)c2cccc(S(=O)(=O)N3CCCC(C)C3)c2)N(C)C)cc1 (stereo unspecified)	1	76*	-6	.	-34	0
CC[C@H](C)[C@H](NC(=O)[C@H](Cc1ccc(O)cc1)NC(=O)[C@@H](N)C(C)C)C(=O)N[C@@H](Cc1cnc[nH]1)C(=O)N1CCC[C@H]1C(=O)N[C@@H](Cc1ccccc1)C(=O)O	6	34*	-4	14%	7	2
O=C(NCc1cccc(CNC(=O)C(=O)NCC2CCCO2)c1)C(=O)NCC1CCCO1 (stereo unspecified)	0	30*	-2	0%	7	0
COc1ccc(CN(C)C(=O)CNC(=O)c2cccs2)c(OC)c1	8	-1	0	.	-2	0
SMILES	D2 ag-1	D2 antagonist	D2 PAM-1	Apoferritin bind	D2 PAM-2	D2 ag-2
NCCN=C1NS(=O)(=O)c2ccccc21	-2	3	-10	9%	-14	0
COc1ccc(N2C(=O)C(Cl)=C(N3CCCC(C)C3)C2=O)cc1 (stereo unspecified)	-4	-15	10	?	3	-1
COC(=O)c1c(C(=O)OC)c2cc(C(=O)c3ccccc3)ccn2c1Cl	-3	3	-13	?	47*	0
Cc1c(C(=O)CN2CCSCC2)c2ccccc2n1C	-2	4	-23	3%	-3	-2
CCN(C(=O)COC(=O)c1cc(=O)[nH]c2ccccc12)c1c(N)n(Cc2ccccc2)c(=O)[nH]c1=O	-4	.	-4	.	.	.
CC(C)(O)CC[C@@H](O)[C@](C)(O)C1CC[C@@]2(O)C3=CC(=O)[C@@H]4C[C@@H](O)[C@@H](O)C[C@]4(C)C3CC[C@]12C (stereo partly specified)	-2	.	-7	.	.	.
Cc1ccc([N+](=O)[O-])cc1NC(=O)Nc1ccc(S(N)(=O)=O)cc1	-3	26	-7	-5%	-18	1
Cc1ccc(/C=C2\SC(=S)N(/N=C/c3cc([N+](=O)[O-])ccc3O)C2=O)o1	0	32*	-7	?	1	0
O=C1CCN(S(=O)(=O)c2ccccc2)CCN1CCOCc1ccc(C(F)(F)F)cc1	-4	-15	-7	0%	9	0
CCCCNC(=O)c1ccc2c(c1)N(C)C(=O)c1ccccc1S2	1	-27	-13	-16%	-9	-1
Cc1ccc(NC(=O)CC2S/C(=N/N=C/c3ccco3)NC2=O)cc1Cl (stereo unspecified)	0	33*	-9	-2%	-2	1
COC(=O)C1C(=O)NC(SC)=C(C#N)C1c1ccccc1 (stereo unspecified)	-1	2	0	-15%	34*	0
O=C(CSc1nnc(-c2cccs2)n1-c1ccccc1)N1CCCC1	-1	0	-3	-11%	-8	0
CCn1nc(NS(=O)(=O)c2cccc3nonc23)c2cc3ccc(C)cc3nc21	-4	6	-13	-15%	-29	0
COC(=O)c1ccc2c(=O)n(CC3CCCO3)c(SCC(=O)Nc3ccccc3OC)nc2c1 (stereo unspecified)	-4	-1	-20	-19%	-10	-1
Cc1cc(Cl)ccc1NS(=O)(=O)c1c(C(=O)N2CCC(C)CC2)c(C)n(C)c1C	.	.	.	-5%	-2	1
Cc1sc2ncnc(Sc3nnc4sc5ccccc5n34)c2c1C	.	-37	.	-2%	5	-1
O=c1c2cc(N3CCOCC3)ccc2[nH]c(=S)n1CCCN1CCCCCC1	2	39*	-50	56%	-29	0
Nn1c(SCC(=O)NC2CCS(=O)(=O)C2)nnc1-c1cccs1 (stereo unspecified)	-2	-1	-5	-8%	-3	0
CC1CCCCC1Nc1ncnc2sccc12 (stereo unspecified)	6	36*	-6	-24%	14	0
